SENP7 inh – blocks the human protease SENP7 | Q9BQF6 | recombinant SENP7, Z-RLRGG-aminoluciferin luminescence, 40 min | inhibition, % at 5 µM | AID 434973 | 330,000 tested, 1.5% active;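 active means inhibition above about 50% at the single test dose, limit read from the data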;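 further: plate controls were DMSO with enzyme for no effect and no enzyme buffer wells for full effect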
Target sequence (Q9BQF6 706-1050 limits assumed): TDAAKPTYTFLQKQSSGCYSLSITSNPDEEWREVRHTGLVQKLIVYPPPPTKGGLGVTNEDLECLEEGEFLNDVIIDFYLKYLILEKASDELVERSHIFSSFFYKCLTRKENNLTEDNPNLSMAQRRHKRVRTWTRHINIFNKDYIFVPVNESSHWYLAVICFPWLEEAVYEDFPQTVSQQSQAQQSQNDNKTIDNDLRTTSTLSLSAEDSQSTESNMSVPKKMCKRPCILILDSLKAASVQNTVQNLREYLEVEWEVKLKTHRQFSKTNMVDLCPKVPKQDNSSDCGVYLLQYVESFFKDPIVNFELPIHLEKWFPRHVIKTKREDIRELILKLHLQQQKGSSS
SENP8 block-1 – blocks human SENP8 cleavage of Nedd8 substrate; Q96LD8; recombinant SENP8, Nedd8 substrate fluorescence; inhibition, % at 20 µM; 360,000 tested, 0.64% active; AID 602440; in the data active means inhibition mostly above about 40%, no sharp cut-off; inactive means mostly below about 27%
SENP8 block-2 – blocks the human protease SENP8; Q96LD8; purified SENP8, Z-RLRGG-aminoluciferin cleavage, luminescence; inhibition, % at 10 µM; 330,000 tested, 1.2% active; AID 2540; in the data active means inhibition above about 50%
SENP6 block – SENP6 protease inhibition. inhibition, % at 10 µM. AID 2599. Recombinant SENP6 catalytic domain, aminoluciferin luminescence. 330,000 tested, 1.8% active. Q9GZR1;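 active means inhibition above about 50% at the single tested dose, limit read from the data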;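 further: plate controls were DMSO wells with enzyme for no effect and DMSO wells lacking enzyme for full effect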
HSP90 refold inh – blocks HSP90-mediated luciferase refolding in reticulocyte lysate. Rabbit reticulocyte lysate, luciferase refolding luminescence, 3 h. inhibition, % at 5.6 µM. 290,000 tested, 0.91% active. AID 1789;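 active means inhibition above the screen-wide mean plus 3 SD, computed separately per campaign, cut at about 16% in these data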;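 further: 0% = DMSO wells and 100% = 60 µM geldanamycin wells; inhibitors lower the luminescence because luciferase stays unfolded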
SENP8 conf – confirmation of human SENP8 protease inhibitors; shares compounds with SENP7 inh; Recombinant SENP8, Z-RLRGG-aminoluciferin luminescence, 60 min; inhibition, % at 12.5 µM; 6,200 tested, 40% active;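 active means mean inhibition across replicates above about 50%, limit read from the data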
SENP6 confirm – confirmation of human SENP6 protease inhibitors; shares compounds with SENP7 inh; recombinant SENP6, Z-RLRGG-aminoluciferin luminescence; inhibition, % at 12.5 µM; 6,200 tested, 58% active; AID 488915
SENP7 confirm – human SENP7 inhibition, confirmed | shares compounds with SENP7 inh | recombinant SENP7, Z-RLRGG-aminoluciferin luminescence, 40 min | inhibition, % at 12.5 µM | 6,200 tested, 69% active | AID 488917
Casp3 select – caspase-3 inhibition (SENP selectivity assay) | shares compounds with SENP7 inh | purified caspase-3, Z-DEVD-aminoluciferin luminescence, 60 min | inhibition, % at 12.5 µM | 6,200 tested, 60% active | AID 488918;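 active means mean inhibition above about 50%, limit read from the data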;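 further: plate controls were enzyme with DMSO for no effect and wells without caspase-3 for full effect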
Luc interf – interferes with luciferase luminescence in SENP counter-screen; shares compounds with SENP7 inh; Pre-incubated SENP8/Z-RLRGG-aminoluciferin, luciferase luminescence interference; inhibition, % at 12.5 µM; 6,200 tested, 39% active;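 active means mean inhibition above about 50% when retested at one dose, limit read from the data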;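 further: plate controls were DMSO wells with completed reaction for no effect and substrate without enzyme for full effect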
* marks the source's active call; other numbers are inactive results. Shown are actives, neighbours in structure and some others; about 2.7% of the full set was active somewhere.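 How the source made its calls, unless noted: active means mean inhibition above about 50% in the one-dose retest (limit read from the data); inactive means the rest.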

Screening Cn1nnc(-c2ccc(OCc3ccccc3F)cc2)n1 returned SENP7 inh 98.4*, SENP8 block-1 8.4, SENP8 block-2 91.2*, SENP6 block 97.3*, HSP90 refold inh -1.9, SENP8 conf 11.2, SENP6 confirm 94.4*, SENP7 confirm 101.1*, Casp3 select 78.7* and Luc interf 22.1.
`CCOc1ccc(Oc2cc(C)nc(SC)n2)nn1` gave SENP7 inh 6.4, SENP8 block-1 25.6, SENP8 block-2 4.7, SENP6 block 2.9 and HSP90 refold inh -0.1.
`O=C(c1ccccc1)c1ccc2c(c1)OCCCO2` gave SENP7 inh 62.0*, SENP8 block-1 0.7, SENP8 block-2 28.2, SENP6 block 43.5, HSP90 refold inh 8.2, SENP8 conf 28.1, SENP6 confirm 34.1, SENP7 confirm 74.7*, Casp3 select 53.8* and Luc interf 55.0*.
`COc1ccc(NCc2nc3ccccc3n2C)cc1` gave SENP7 inh 45.4, SENP8 block-1 12.4, SENP8 block-2 33.3, SENP6 block 68.1*, HSP90 refold inh 1.5, SENP8 conf 65.2*, SENP6 confirm 63.5*, SENP7 confirm 84.7*, Casp3 select 86.6* and Luc interf 70.5*.
Screening CC(=Nc1ccc(Br)cc1)c1sc2ccccc2c1O returned SENP7 inh 73.3*, SENP8 block-1 -52.2, SENP8 block-2 61.3*, SENP6 block 79.8*, HSP90 refold inh -1.6, SENP8 conf -4.4, SENP6 confirm 7.6, SENP7 confirm 5.1, Casp3 select 13.3 and Luc interf 6.1.
For CNc1cncc(-c2cnn(CC(C)C)c2)n1 the results were SENP8 block-1 inactive.
Screening O=C(Nc1ccc2sccc2c1)c1ccc(Cl)s1 returned SENP7 inh 85.5*, SENP8 block-1 -7.2, SENP8 block-2 19.1, SENP6 block 71.4*, HSP90 refold inh -4.1, SENP8 conf -24.8, SENP6 confirm -2.6, SENP7 confirm 88.2*, Casp3 select 50.5* and Luc interf 4.4.
`O=S(=O)(NC(=NCc1ccccc1)c1ccc(F)cc1)c1ccc(Cl)cc1` gave SENP7 inh -5.8, SENP8 block-1 -3.6, SENP8 block-2 -8.6, SENP6 block -6.4 and HSP90 refold inh 1.0.
Screening O=C(Nc1cccc2nsnc12)c1ccc2c(c1)OCCO2 returned SENP7 inh -20.0, SENP8 block-1 -273.3, SENP8 block-2 66.0*, SENP6 block 77.2*, HSP90 refold inh -0.3, SENP8 conf 11.1, SENP6 confirm 83.0*, SENP7 confirm 97.7*, Casp3 select 88.0* and Luc interf 27.2.
Screening CC(O)CNCCCCOc1ccc(OCc2ccccc2)cc1 (configuration not stated) returned SENP7 inh 4.4, SENP8 block-1 14.0, SENP8 block-2 -0.9, SENP6 block -6.0 and HSP90 refold inh -0.9.
Screening Cc1ccc(-n2nc3ccc(N)cc3n2)cc1Cl returned SENP7 inh 21.7, SENP8 block-1 -299.5, SENP8 block-2 87.3*, SENP6 block 89.9*, HSP90 refold inh 1.0, SENP8 conf 11.9, SENP6 confirm 63.2*, SENP7 confirm 75.6*, Casp3 select 63.2* and Luc interf 1.8.
`O=c1c2c(nc3cc(-c4ccc(Cl)cc4)[nH]n13)CCS2` gave SENP7 inh 72.8*, SENP8 block-1 -397.0, SENP8 block-2 84.8*, SENP6 block 88.0*, HSP90 refold inh -4.9, SENP8 conf -2.0, SENP6 confirm 2.5, SENP7 confirm 4.1, Casp3 select 24.2 and Luc interf 12.2.
Screening Cc1cc(C(F)(F)F)c2sc(N)nc2n1 returned SENP7 inh -8.3, SENP8 block-1 -82.8, SENP8 block-2 -6.0, SENP6 block 3.7 and HSP90 refold inh -2.8.

Screening results as filed in PubChem.
